Rows were chosen to be rich in hits. Some 2.6% of all compounds tested hit in one or more screens of this group.
CRFBP-R2 block: antagonists of CRF-BP/CRF-R2 complex, primary screen, cell-based, HEK293, calcium dye fluorescence, uHTS; CRF-induced calcium fluorescence; inhibition, % at 11.8 µM; hit rate 0.59% among 350,000; AID 588475, 2011;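 active = inhibition of the ligand-induced calcium signal above about 50% at the single tested concentration, limit read from the data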
Myeloid diff MLP: induction of myeloid progenitor differentiation, primary screen, cell-based, flow cytometry, MLPCN library; ER-HoxA9 myeloid progenitors, lysozyme-GFP differentiation; calls only at 10 µM; hit rate 1% among 360,000;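 active = normalized GFP-positive differentiation at or above the plate's own cutoff, the solvent-only control mean plus 3 SD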;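 also: cells exposed to compound for four days before flow analysis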
IDE inh: human IDE inhibitors in live cells, primary screen, fluorescence polarization, HEK cells, FAbetaB substrate. FAbetaB cleavage. Insulin-degrading enzyme (Homo sapiens), P14735. hit rate 0.41% among 320,000. AID 434962, 2010. inhibition, % at 5.59 µM;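 active = percent inhibition above the average of all tested compounds plus 3 SD, set per screening campaign, cut at about 16% in these data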;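 also: IDE supplied by intact live HEK cells; FP after avidin binding of uncleaved biotin substrate so inhibition keeps polarization high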
Target sequence (P14735 whole entry, looked up): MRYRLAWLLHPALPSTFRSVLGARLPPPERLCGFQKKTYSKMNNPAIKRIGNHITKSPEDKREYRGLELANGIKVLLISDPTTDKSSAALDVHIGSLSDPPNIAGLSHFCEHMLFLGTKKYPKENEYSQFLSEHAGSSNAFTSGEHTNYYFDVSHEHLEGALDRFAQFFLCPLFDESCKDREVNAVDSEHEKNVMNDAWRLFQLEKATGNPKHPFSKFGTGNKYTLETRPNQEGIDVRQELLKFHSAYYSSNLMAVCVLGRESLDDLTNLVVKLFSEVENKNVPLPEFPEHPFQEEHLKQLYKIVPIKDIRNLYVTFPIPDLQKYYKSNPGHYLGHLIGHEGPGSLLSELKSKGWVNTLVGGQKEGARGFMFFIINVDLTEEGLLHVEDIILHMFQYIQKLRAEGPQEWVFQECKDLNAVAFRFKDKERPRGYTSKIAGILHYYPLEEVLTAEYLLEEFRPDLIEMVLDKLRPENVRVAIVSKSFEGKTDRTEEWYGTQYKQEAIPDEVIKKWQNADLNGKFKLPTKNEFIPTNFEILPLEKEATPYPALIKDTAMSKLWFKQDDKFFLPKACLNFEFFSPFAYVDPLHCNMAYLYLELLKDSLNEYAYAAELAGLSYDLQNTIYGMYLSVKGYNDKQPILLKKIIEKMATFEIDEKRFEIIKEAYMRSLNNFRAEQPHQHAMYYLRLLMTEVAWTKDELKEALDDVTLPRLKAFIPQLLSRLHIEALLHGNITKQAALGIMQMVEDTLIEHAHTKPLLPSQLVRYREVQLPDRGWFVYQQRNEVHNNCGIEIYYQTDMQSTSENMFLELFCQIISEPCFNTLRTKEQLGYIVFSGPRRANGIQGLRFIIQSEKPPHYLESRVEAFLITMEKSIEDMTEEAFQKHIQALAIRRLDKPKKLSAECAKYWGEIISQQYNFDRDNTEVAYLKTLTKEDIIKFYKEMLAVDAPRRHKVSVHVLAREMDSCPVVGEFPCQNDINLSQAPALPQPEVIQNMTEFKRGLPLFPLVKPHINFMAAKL
CRFR2-BP ag: agonists of CRF-BP/CRF-R2 complex, primary screen, cell-based, HEK293, calcium dye fluorescence, uHTS | CRF-binding protein / CRF receptor 2 complex (human) | calcium dye fluorescence (FLIPR); percent of saturating CRF peptide response | activation, % at 13.2 µM | hit rate 0.46% among 350,000;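 active = activation of at least 50%, plus an integration ratio under a set limit after plate pattern correction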
TPT1 inh: Candida albicans TPT1 enzyme inhibitors, primary screen, biochemical, fluorescence polarization. inhibition, % at 5 µM. hit rate 0.81% among 300,000. recombinant caTPT1, FP RNA substrate dephosphorylation;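 active = inhibition above the mean of all tested compounds plus 3 SD, set per screening campaign, cut at about 24% in these data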
IDE cell activ: human IDE activators in live cells, primary screen, fluorescence polarization, HEK cells, FAbeta-B substrate; Insulin-degrading enzyme (Homo sapiens), P14735; FAbeta-B cleavage; 0% vehicle, 100% cell-free pure enzyme wells; activation, % at 5.96 µM; hit rate 0.073% among 340,000;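 active = activation above the mean of all tested compounds plus 3 SD, set per screening campaign, cut at about 17% in these data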
Myeloid diff: inducers of myeloid progenitor differentiation, confirmation, cell-based, GFP/Mac1 flow cytometry, cherry pick 01; AID 651706, 2012; hit rate 2% among 2,300; shares compounds with Myeloid diff MLP; ER-HoxA9 myeloid progenitors, GFP/Mac1 double-positive flow; calls only;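 active = share of green or green-and-red cells above 9 and 9% in run 1 or 4 and 3% in run 2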
GFP autofluor: compound fluorescence in myeloid differentiation counter-screen. hit rate 7.4% among 2,300. shares compounds with Myeloid diff MLP. ER-HoxA9 myeloid progenitors, no estrogen, GFP autofluorescence flow cytometry; vehicle wells 0%, positive control 100%. AID 651707. fluorescence response, % (test concentration not listed);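 active = over 5% cells positive for green fluorescent reporter, or over 2% positive for both it and APC stain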
Numbers stand for hits.

For Cc1c(C(=O)NNC(=S)Nc2ccc(S(N)(=O)=O)cc2)oc2ccccc12 the results were CRFBP-R2 block inactive, Myeloid diff MLP inactive, IDE inh inactive, CRFR2-BP ag inactive, TPT1 inh inactive, IDE cell activ inactive, Myeloid diff inactive and GFP autofluor inactive.
Screening CCCOc1ccc(CC(=O)N/N=C\c2ccc(F)cc2)cc1 returned CRFBP-R2 block inactive, Myeloid diff MLP inactive, IDE inh inactive, CRFR2-BP ag inactive, TPT1 inh inactive and IDE cell activ inactive.
Screening COc1ccc(C)cc1Nc1n[n+](-c2ccccc2)c(-c2ccc(OC)c(OC)c2OC)s1 returned CRFBP-R2 block inactive, Myeloid diff MLP inactive, IDE inh inactive, CRFR2-BP ag inactive, TPT1 inh inactive and IDE cell activ inactive.
Screening O=[N+]([O-])c1cc([N+](=O)[O-])c2nonc2c1Nc1ccccc1O returned CRFBP-R2 block inactive, Myeloid diff MLP active, CRFR2-BP ag inactive, IDE cell activ inactive, Myeloid diff inactive and GFP autofluor inactive.
`CCCc1nc(SCC(=O)N2CCCCCC2)c2c(=O)n(C)c(=O)n(C)c2n1` gave IDE inh inactive and TPT1 inh inactive.
For CCCCNC(=O)CCC(=O)Nc1ccc2nc(N3CCC(C)CC3)cc(C)c2c1 the results were CRFBP-R2 block inactive, Myeloid diff MLP inactive, IDE inh inactive, CRFR2-BP ag inactive, TPT1 inh inactive, IDE cell activ inactive, Myeloid diff inactive and GFP autofluor inactive.
Screening C=CCNc1nc(NCCOC)c2sc(-c3ccccc3)cc2n1 returned Myeloid diff MLP inactive.
`CC(C)NC1=C(Cl)C(=O)c2ccccc2C1=O` gave CRFBP-R2 block inactive, Myeloid diff MLP inactive, IDE inh inactive, CRFR2-BP ag inactive, TPT1 inh inactive and IDE cell activ inactive.
`CC(=O)c1sc2nsc(SCCN3CCCCC3)c2c1N` gave CRFBP-R2 block inactive, Myeloid diff MLP inactive, IDE inh inactive, CRFR2-BP ag inactive and TPT1 inh inactive.
Screening O=C(CN1CCCCCC1)Nc1ccccc1F returned CRFBP-R2 block inactive, Myeloid diff MLP active, IDE inh inactive, CRFR2-BP ag inactive, TPT1 inh inactive, IDE cell activ inactive, Myeloid diff inactive and GFP autofluor inactive.
Screening Cc1cc(CN(C)C(=O)c2cc(COc3ccc(F)cc3Cl)on2)n[nH]1 returned CRFBP-R2 block inactive, Myeloid diff MLP inactive, IDE inh inactive, CRFR2-BP ag inactive, TPT1 inh inactive and IDE cell activ inactive.
CCC(C)Sc1cc(-c2nc3ccccn3c2NC2CCCCC2)ccc1OC (stereo not given) was read as CRFBP-R2 block inactive, Myeloid diff MLP inactive, IDE inh inactive, CRFR2-BP ag inactive, TPT1 inh inactive and IDE cell activ inactive.
For OCCN1CCN(c2ncnc3c2ncn3[C@H]2CN(Cc3cccs3)C[C@@H](CO)O2)CC1 the results were Myeloid diff MLP inactive.
`CC(CNC(=O)C1CCCN(S(=O)(=O)N2CCOCC2)C1)c1ccccc1` (stereo not given) gave CRFBP-R2 block inactive, Myeloid diff MLP inactive, IDE inh inactive, CRFR2-BP ag inactive, TPT1 inh inactive and IDE cell activ inactive.
Screening Cc1nn(Cc2ccccc2)c(Cl)c1C(=O)OCc1nnc(-c2ccc(Cl)cc2)o1 returned CRFBP-R2 block inactive, Myeloid diff MLP active, IDE inh inactive, CRFR2-BP ag inactive, TPT1 inh inactive, IDE cell activ inactive, Myeloid diff inactive and GFP autofluor inactive.
`COc1cc2[nH]c(=O)n(CCCC(=O)N3CC=C(c4ccccc4)CC3)c(=O)c2cc1OC` gave CRFBP-R2 block inactive, Myeloid diff MLP active, IDE inh inactive, CRFR2-BP ag inactive, TPT1 inh inactive, IDE cell activ inactive, Myeloid diff inactive and GFP autofluor inactive.
`O=C(CSc1nc2ccccc2n1CC(=O)N1CCCC1)Nc1ccc2c(c1)OCO2` gave CRFBP-R2 block inactive, Myeloid diff MLP active, IDE inh inactive, CRFR2-BP ag inactive, TPT1 inh inactive, IDE cell activ inactive, Myeloid diff inactive and GFP autofluor inactive.
CCCn1nnc(NC(=O)c2cc(Br)ccc2OC)n1 was read as CRFBP-R2 block inactive, Myeloid diff MLP inactive, IDE inh inactive, CRFR2-BP ag inactive, TPT1 inh inactive, IDE cell activ inactive, Myeloid diff inactive and GFP autofluor inactive.
For Cc1ccc(NC(=O)CSc2ncnc3ccccc23)cc1S(=O)(=O)N1CCCCCC1 the results were CRFBP-R2 block inactive, Myeloid diff MLP active, IDE inh inactive, CRFR2-BP ag inactive, TPT1 inh inactive, IDE cell activ inactive, Myeloid diff inactive and GFP autofluor inactive.
For COC(=O)c1cc(S(=O)(=O)N2CCN(c3cccc(Cl)c3)CC2)c[nH]1 the results were CRFBP-R2 block inactive, Myeloid diff MLP inactive, IDE inh inactive, CRFR2-BP ag inactive, TPT1 inh inactive and IDE cell activ inactive.
Screening CC(/C=C/c1ccc(N(C)C)cc1)=N/N=C1/NC(=O)CC(C(=O)Nc2ccc(Cl)cc2)S1 (stereo not given) returned CRFBP-R2 block inactive, Myeloid diff MLP active, IDE inh inactive, CRFR2-BP ag inactive, TPT1 inh inactive, IDE cell activ inactive, Myeloid diff inactive and GFP autofluor inactive.
`COc1ccc(Cc2ccccc2C(=O)O)cc1` gave CRFBP-R2 block inactive, Myeloid diff MLP inactive, CRFR2-BP ag inactive and IDE cell activ inactive.
Screening O=C(Cc1cccc(NC(=O)C2CCN(C(=O)C3CCC3)CC2)c1)Nc1cccc(C(=O)N2CCCC2)c1 returned CRFBP-R2 block inactive, Myeloid diff MLP inactive, IDE inh inactive, CRFR2-BP ag inactive, IDE cell activ inactive, Myeloid diff inactive and GFP autofluor inactive.
`CN1c2ccccc2C(C)(C)C12C=Cc1cc(O)ccc1O2` (stereo not given) gave CRFBP-R2 block inactive, Myeloid diff MLP active, IDE inh inactive, CRFR2-BP ag inactive, TPT1 inh inactive, IDE cell activ inactive, Myeloid diff inactive and GFP autofluor 53.

Screens deposited in PubChem BioAssay by several laboratories.
